# Measured values: PubChem BioAssay (NCATS)
# Several values for one entry are separate records, joined by “and”; a condition that tells them apart may be missing. Equal values may be shown once. Inconclusive results are not listed. Some structures have more than one record in an assay (separate samples or runs), and their calls can disagree. Activity calls are given as the source filed them. The call rests on the fitted dose curve; in most records, active means well fitted curve in the direction sought with a large enough effect; inconclusive means small, poorly fitted or top-dose-only effect, or another doubt; inactive means no such curve, though single readings can be large; an effect the other way counts as inactive or inconclusive.
# What was measured:
# [1] = biological target: Cytochrome P450 2C9 (Homo sapiens) (UniProt P11712); assay: qHTS Assay for Inhibitors and Substrates of Cytochrome P450 2C9 (AID 883); details: recombinant CYP2C9, luciferin-H luminescence, 60 min; series mostly up to 11.4 µM; further: nearly all actives have a fitted effect of over 60% in size; further: potency means the concentration at half of the fitted maximal effect; on activity change, negative = inhibition: on the % scale 0 is the no-effect control and ±100 the full control effect
# Cytochrome P450 2C9 (Homo sapiens), sequence (P11712 whole entry, looked up): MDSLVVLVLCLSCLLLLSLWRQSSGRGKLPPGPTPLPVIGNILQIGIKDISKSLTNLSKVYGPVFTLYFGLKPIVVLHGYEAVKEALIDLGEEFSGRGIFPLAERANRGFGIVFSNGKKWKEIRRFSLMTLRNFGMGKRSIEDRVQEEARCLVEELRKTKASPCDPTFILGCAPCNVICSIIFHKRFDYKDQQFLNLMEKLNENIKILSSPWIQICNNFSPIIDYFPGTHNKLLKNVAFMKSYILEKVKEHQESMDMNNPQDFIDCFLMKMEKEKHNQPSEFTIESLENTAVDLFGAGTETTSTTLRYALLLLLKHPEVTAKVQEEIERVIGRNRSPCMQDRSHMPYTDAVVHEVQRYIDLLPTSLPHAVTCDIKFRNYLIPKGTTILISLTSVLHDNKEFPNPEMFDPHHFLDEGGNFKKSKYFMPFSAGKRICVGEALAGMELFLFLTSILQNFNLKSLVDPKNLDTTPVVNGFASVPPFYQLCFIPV
# How it was run: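 Human CYP2C9 (10nM) with Luciferin-H at 100uM (its KM) in 25mM KPO4; compound preincubated 10 min at 37C, then NADPH regeneration for 60 min at 37C. Luciferin read by luminescence after detection reagent; normalized to 57uM sulphaphenazole as full inhibition.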
# [2] = biological target: Cytochrome P450 3A4 (Homo sapiens) (UniProt P08684); assay: qHTS Assay for Inhibitors and Substrates of Cytochrome P450 3A4 (AID 884); details: recombinant CYP3A4, Luciferin-PPXE luminescence; series mostly up to 57.1 µM; further: nearly all actives have a fitted effect of over 50% in size; further: potency means the concentration at half of the fitted maximal effect; on activity change, negative = inhibition: on the % scale 0 is the no-effect control and ±100 the full control effect
# Cytochrome P450 3A4 (Homo sapiens), sequence (P08684 whole entry, looked up): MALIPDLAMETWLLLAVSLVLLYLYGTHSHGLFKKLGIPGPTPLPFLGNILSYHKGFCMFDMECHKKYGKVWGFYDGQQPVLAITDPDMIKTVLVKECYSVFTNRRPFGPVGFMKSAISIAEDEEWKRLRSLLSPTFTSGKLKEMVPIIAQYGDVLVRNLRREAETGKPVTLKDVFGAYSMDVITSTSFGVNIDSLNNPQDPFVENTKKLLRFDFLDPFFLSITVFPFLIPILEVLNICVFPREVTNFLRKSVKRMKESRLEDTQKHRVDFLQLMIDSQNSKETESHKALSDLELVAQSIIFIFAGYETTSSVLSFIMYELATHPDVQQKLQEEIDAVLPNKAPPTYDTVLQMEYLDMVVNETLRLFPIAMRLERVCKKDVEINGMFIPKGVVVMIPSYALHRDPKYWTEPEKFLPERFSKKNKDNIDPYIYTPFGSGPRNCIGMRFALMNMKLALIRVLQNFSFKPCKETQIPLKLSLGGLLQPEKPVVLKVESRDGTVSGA
# How it was run: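 Luminescent readout of luciferin produced by CYP3A4 (20 nM) dealkylation of Luciferin-PPXE, 25 uM (its KM). NADPH-driven reaction ran 60 min at RT after 10 min compound preincubation; data scaled to 57 uM ketoconazole as 100% inhibition.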
# [3] = biological target: Cytochrome P450 3A4 (Homo sapiens) (UniProt P08684); assay: qHTS Assay for Activators of Cytochrome P450 3A4 (AID 885); details: recombinant CYP3A4, Luciferin-PPXE luminescence, 60 min; series mostly up to 57.1 µM; further: nearly all actives have a fitted effect of over 65% in size
# How it was run: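 Luminescent readout of luciferin formed from 25 uM Luciferin-PPXE (KM level) by 20 nM CYP3A4 in 200 mM KPO4, with 60 min NADPH-driven reaction at room temperature after 10 min compound exposure. Ketoconazole (57 uM) defined 100% inhibition.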
# [4] = biological target: Cytochrome P450 2D6 (Homo sapiens) (UniProt P10635); assay: qHTS Assay for Inhibitors and Substrates of Cytochrome P450 2D6 (AID 891); details: recombinant CYP2D6, luciferin-ME EGE luminescence; series mostly up to 11.4 µM; further: nearly all actives have a fitted effect of over 60% in size; further: potency means the concentration at half of the fitted maximal effect;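 on activity change, negative = inhibition: luciferin methyl ether substrate demethylated by CYP2D6 with NADPH regeneration; on the % scale 0 is the no-effect control and ±100 the full control effect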
# Cytochrome P450 2D6 (Homo sapiens), sequence (P10635 whole entry, looked up): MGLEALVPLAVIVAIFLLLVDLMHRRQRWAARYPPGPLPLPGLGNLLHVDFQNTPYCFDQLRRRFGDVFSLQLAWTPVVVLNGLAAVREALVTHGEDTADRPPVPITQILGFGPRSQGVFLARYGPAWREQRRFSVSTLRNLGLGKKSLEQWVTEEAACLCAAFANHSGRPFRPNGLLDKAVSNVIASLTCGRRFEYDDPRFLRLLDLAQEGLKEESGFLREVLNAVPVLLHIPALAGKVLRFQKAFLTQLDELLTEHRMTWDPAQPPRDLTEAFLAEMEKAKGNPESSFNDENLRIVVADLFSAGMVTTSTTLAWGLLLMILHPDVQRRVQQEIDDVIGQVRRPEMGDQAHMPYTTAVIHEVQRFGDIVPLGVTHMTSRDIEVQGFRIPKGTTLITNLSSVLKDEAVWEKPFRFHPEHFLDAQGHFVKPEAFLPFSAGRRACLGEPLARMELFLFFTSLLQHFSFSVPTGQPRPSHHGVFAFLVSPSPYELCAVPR
# How it was run: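 Luminescent read-out of luciferin formed by 5 nM human CYP2D6 demethylating 30 uM Luciferin-ME EGE (Km level) over 60 min at room temperature after NADPH regeneration addition. Data normalized to full inhibition by 1.43 uM quinidine.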
# [5] = biological target: Cytochrome P450 2C19 (Homo sapiens) (UniProt P33261); assay: qHTS Assay for Inhibitors and Substrates of Cytochrome P450 2C19 (AID 899); details: recombinant CYP2C19, luciferin-H EGE luminescence; series mostly up to 11.4 µM; further: nearly all actives have a fitted effect of over 60% in size; further: potency means the concentration at half of the fitted maximal effect
# Cytochrome P450 2C19 (Homo sapiens), sequence (P33261 whole entry, looked up): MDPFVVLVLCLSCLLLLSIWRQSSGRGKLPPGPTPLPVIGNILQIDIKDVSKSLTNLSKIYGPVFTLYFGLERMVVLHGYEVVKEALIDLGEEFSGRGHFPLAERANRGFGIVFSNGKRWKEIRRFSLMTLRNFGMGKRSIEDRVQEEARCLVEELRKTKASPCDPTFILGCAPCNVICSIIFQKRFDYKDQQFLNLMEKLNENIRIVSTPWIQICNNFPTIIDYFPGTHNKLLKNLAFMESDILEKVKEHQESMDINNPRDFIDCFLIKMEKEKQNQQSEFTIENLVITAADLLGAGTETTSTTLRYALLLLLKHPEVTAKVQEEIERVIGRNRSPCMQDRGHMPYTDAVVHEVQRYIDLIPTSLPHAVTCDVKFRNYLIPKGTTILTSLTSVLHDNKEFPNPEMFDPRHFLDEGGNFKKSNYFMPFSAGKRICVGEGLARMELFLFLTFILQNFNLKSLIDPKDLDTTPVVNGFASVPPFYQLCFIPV
# How it was run: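 5 nM human CYP2C19 with 10uM Luciferin-H EGE (at KM) in 50mM KPO4, compound preincubated 10 min at 37C, then NADPH regeneration for 60 min at 37C. Luciferin read by luminescence after detection reagent; normalized to 57uM ketoconazole as full inhibition.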
SMILES,Potency [1],"activity change, negative = inhibition [2]","activity change, positive = activation [3]",Potency [4],Potency [5],Potency [2]
COC(=O)C1=C(C)N(Cc2ccccc2)[C@]23O[C@](C(=O)OC)(C(=O)N2C1c1ccccc1)C(C(=O)OC)C3C(=O)OC (stereo partly specified),inactive,-20.8% [at 11.4 µM] (inactive),-46.5% [at 11.4 µM] (inactive),inactive,inactive,
OCC1OC(/C=C\c2ccccc2)C=CC1Oc1ccc2c(c1)OCO2 (stereo unspecified),inactive,,-105% [at 11.4 µM] (inactive),3.98 µM (active),251 nM (active),0.398 µM (active)
COC(=O)NC(/C(C(=O)OC)=C(\C)NCc1ccccc1)c1ccc(F)cc1 (stereo unspecified),2.51 µM (active),,-71.8% [at 11.4 µM] (inactive),1 µM (active),,3.16 µM (active)
C=CCOC(=O)/C=C/NC(=O)/C=C/C=C/CCCCCCCC(C)O (stereo unspecified),3.98 µM (active) and 2.51 µM (active),,-72.9% [at 11.4 µM] (inactive) and -68.1% [at 11.4 µM] (inactive),inactive,inactive,3.16 µM (active) and 3.98 µM (active)
CC(=O)OCC1OC(c2cc(C)cc(C)c2)C=CC1OC(C)=O (stereo unspecified),inactive,,-86.4% [at 11.4 µM] (inactive),inactive,,3.16 µM (active)
CCCCC#CC1C=CC(OC(C)=O)C(COC(C)=O)O1 (stereo unspecified),inactive,,-63.9% [at 11.4 µM] (inactive),inactive,,2.51 µM (active)
Cc1cc(C)cc(/C=C/C2OCC(O)C2Oc2ccc(C3CCCC3)cc2)c1 (stereo unspecified),inactive,,-62.6% [at 11.4 µM] (inactive) and -33.3% [at 11.4 µM] (inactive),inactive,inactive,3.16 µM (active)
COC(=O)C1=C(C)N(Cc2ccccc2)C2=C3C(=O)OCCC3[C@@](O)(C(=O)OC)C(=O)N2C1c1ccccc1 (stereo partly specified),inactive,,-61.3% [at 11.4 µM] (inactive),inactive,inactive,3.98 µM (active)
C=CCOC(=O)C(C(C)=O)C(NC(=O)OC)c1ccc(F)cc1 (stereo unspecified),inactive,,-78% [at 11.4 µM] (inactive),inactive,398 nM (active),3.16 µM (active)
COc1ccc(OC2C=CC(C#Cc3ccc(F)cc3F)OC2CO)cc1 (stereo unspecified),inactive,,-84.9% [at 11.4 µM] (inactive) and -82.9% [at 11.4 µM] (inactive),inactive,398 nM (active),3.98 µM (active) and 3.16 µM (active)
CCCCCCCC#Cc1ccccc1/C=N/S(=O)c1ccc(C)cc1 (stereo unspecified),inactive,,-65.3% [at 11.4 µM] (inactive),inactive,inactive,3.98 µM (active)
CCOC(=O)OCC1OC(C#Cc2ccc(F)cc2F)C=CC1OC(=O)OCC (stereo unspecified),inactive,,-75.6% [at 11.4 µM] (inactive),inactive,inactive,3.16 µM (active)
CC1CN2C(CCC(C)C2c2ccc(Br)cc2)C(=O)O1 (stereo unspecified),inactive,-15.8% [at 11.4 µM] (inactive) and -28.1% [at 11.4 µM] (inactive),-51.1% [at 11.4 µM] (inactive),inactive,inactive and 501 nM (active),
C=CCOC(=O)C(C(C)=O)C(NC(=O)OC)c1cccc(C(F)(F)F)c1 (stereo unspecified),inactive,,-104% [at 11.4 µM] (inactive),inactive,100 nM (active),1.58 µM (active)
COc1ccc(/C=C/C(=O)c2ccc(OC)cc2O)cc1,inactive,,-92.3% [at 11.4 µM] (inactive),inactive,,3.16 µM (active)
CN(C)c1cccc(OC2C=CC(C#Cc3ccccc3)OC2CO)c1 (stereo unspecified),inactive,,-83.1% [at 11.4 µM] (inactive),inactive,3980 nM (active),3.98 µM (active)
COc1ccc(OC2C=CC(C#Cc3ccc(Br)cc3)OC2CO)c(C(C)(C)C)c1 (stereo unspecified),3.16 µM (active),,-84.8% [at 11.4 µM] (inactive),inactive,,3.98 µM (active)
C=CCOC(=O)C(C(C)=O)C(NC(=O)OC)c1ccccc1 (stereo unspecified),inactive,,-86.9% [at 11.4 µM] (inactive),inactive,631 nM (active),3.98 µM (active)
COc1ccc(/C=C/NC(=O)c2ccc(OC)cc2)cc1,inactive,,-68.6% [at 11.4 µM] (inactive),inactive,,3.16 µM (active)
COc1ccc(OC2C=CC(C#Cc3ccccc3)OC2CO)cc1 (stereo unspecified),inactive,,-79.3% [at 11.4 µM] (inactive),inactive,,3.98 µM (active)
COc1ccc(/C=C/NC(=O)Cc2ccc(OC)c(OC)c2)cc1,inactive,,-57.1% [at 11.4 µM] (inactive) and -101% [at 11.4 µM] (inactive),inactive,,3.16 µM (active)

SMILES,Potency [1],"activity change, negative = inhibition [2]","activity change, positive = activation [3]",Potency [4],Potency [5],Potency [2]
CC(=O)OCC1OC(C#Cc2ccccc2)C=CC1OC(C)=O (stereo unspecified),inactive,,-91.5% [at 11.4 µM] (inactive) and -31.7% [at 11.4 µM] (inactive),inactive,inactive,3.98 µM (active)
COC(=O)C1=C(C)N(Cc2ccccc2)[C@]23O[C@](C(=O)OC)(C(=O)N2C1c1ccccc1)C(c1ccccc1)C3C(=O)c1ccccc1 (stereo partly specified),inactive,-26.7% [at 11.4 µM] (inactive),-32.3% [at 11.4 µM] (inactive),inactive,inactive,
COC(=O)C1=C(C)N(Cc2ccccc2)C2=C(C(=O)c3ccccc3)C(c3ccccc3)[C@@](O)(C(=O)OC)C(=O)N2C1c1ccccc1 (stereo partly specified),inactive,-22.8% [at 11.4 µM] (inactive),-54.4% [at 11.4 µM] (inactive),inactive,inactive,
CCCCCCC(=O)Cc1cc(OC)c(OC)cc1/C=C(/C(C)=O)C(=O)OC,inactive,,-68.2% [at 11.4 µM] (inactive),inactive,,3.98 µM (active)
CCC(=O)[C@]12O[C@@]3(C4C(=O)OCCC41)N(Cc1ccccc1)C(C)=C(C(=O)OC)C(c1ccccc1)N3C2=O (stereo partly specified),inactive,,-106% [at 11.4 µM] (inactive),inactive,inactive,1.26 µM (active)
C#CCC(C(=O)OC)(C(=O)OC)C(C[N+](=O)[O-])c1ccccc1 (stereo unspecified),inactive,,-77% [at 11.4 µM] (inactive),inactive,inactive,3.16 µM (active)
COc1ccc(OC2C=CC(c3ccccc3)OC2CO)c(C(C)(C)C)c1 (stereo unspecified),3.16 µM (active),,-79.5% [at 11.4 µM] (inactive),inactive,3160 nM (active),0.794 µM (active)
C=CCOC(=O)C(C(C)=O)C(NC(=O)OC)c1cccs1 (stereo unspecified),inactive,,-101% [at 11.4 µM] (inactive),inactive,398 nM (active),3.16 µM (active)
COC(=O)C1=C(C)N(Cc2ccccc2)C2=C3C(=O)CCCC3[C@@](O)(C(=O)OC)C(=O)N2C1c1ccccc1 (stereo partly specified),inactive,-20% [at 11.4 µM] (inactive),-36% [at 11.4 µM] (inactive),inactive,,
COC(=O)NC(c1cccc(C)c1)[C@]1(C(C)=O)CCOC1=O (stereo partly specified),3.16 µM (active),,-88.5% [at 11.4 µM] (inactive),inactive,39.8 nM (active),0.0316 µM (active)
COc1ccc(O[C@H]2C=C[C@@H](c3ccccc3)O[C@H]2COC(=O)CC/C(C)=N/OCC[C@@H]2C=C[C@H](OC(C)=O)[C@H](COC(C)=O)O2)cc1,3.98 µM (active),,-91.8% [at 11.4 µM] (inactive),,398 nM (active),3.98 µM (active)
CCN1C(C)=C(C(=O)OC)C(c2ccccc2)N2C(=O)[C@](O)(C(=O)OC)C(c3ccccc3)C(C(=O)c3ccccc3)=C12 (stereo partly specified),inactive,,-65.7% [at 11.4 µM] (inactive),,inactive,3.16 µM (active)
COc1ccc(OC2C(O)COC2/C=C/C#Cc2ccc(F)cc2F)cc1 (stereo unspecified),2.51 µM (active),,-91.9% [at 11.4 µM] (inactive) and -66.3% [at 11.4 µM] (inactive),inactive,inactive,3.98 µM (active) and 3.16 µM (active)
C=COCC1CN2C(CCC(C)C2c2ccc(Br)cc2)C(=O)O1 (stereo unspecified),inactive,,-65.3% [at 11.4 µM] (inactive) and -87.4% [at 11.4 µM] (inactive),inactive,316 nM (active) and 79.4 nM (active),3.16 µM (active) and 794 nM (active)
C=CCOC(=O)C(C(C)=O)C(NC(=O)OC)c1cccc(C)c1 (stereo unspecified),inactive,,-86.6% [at 11.4 µM] (inactive),inactive,794 nM (active),2.51 µM (active)
C=CCC(O)CC1C2C(CC(O)CC=C)C3C1C3C2OC(C)(C)C (stereo unspecified),inactive,,-98.2% [at 11.4 µM] (inactive),inactive,794 nM (active),1.58 µM (active)
CC#CCOCC/C=C1/c2ccccc2C(OC)C1C (stereo unspecified),inactive,,-90.8% [at 11.4 µM] (inactive),inactive,1000 nM (active),3.98 µM (active)
CCCNC(=O)OC[C@H]1O[C@@H](CCO/N=C\[C@@H](NS(=O)(=O)c2ccc(C)cc2)[C@H](C)/C=C\CC(=O)OC)C=C[C@@H]1Oc1ccc(OC)cc1,3.98 µM (active),,-106% [at 11.4 µM] (inactive),,3160 nM (active),3.16 µM (active)
CCOC(=O)OCC1OC(C#Cc2ccccc2)C=CC1Oc1cccc(N(C)C)c1 (stereo unspecified),2.51 µM (active),,-91.5% [at 11.4 µM] (inactive),,1580 nM (active),3.98 µM (active)
C/C=C/OC(=O)NC(c1ccccc1)[C@@]1(C(=O)OC)CCCC1=O (stereo partly specified),inactive,,-81.6% [at 11.4 µM] (inactive),inactive,1260 nM (active),1 µM (active)
